# Measurements as given in PMC4552634, “A New Set of Chemical Starting Points with Plasmodium falciparum Transmission-Blocking Potential for Antimalarial Drug Discovery” (PLoS ONE, 2015).
# Where two headings read alike, the source gives them in different places. Among all 13,000 compounds or so, about 3,200 (25%) showed an effect of 50% or more. The list shows a part of the results.
# System: P. falciparum stage V gametocytes
# Design: BacTiter-Glo ATP luminescence viability of purified stage V gametocytes in 384-well plates, per cent inhibition versus DMSO
# Details: 48 h, 5 µM, inhibitor
SMILES,% Inhibition [%],% Inhibition (% Inhibition) [%]
O=C(O)C[C@H](NC(=O)[C@@H]1CCCN1C(=O)c1cccc(-c2ccc(Cl)c(Cl)c2)c1)C(=O)O [TCMDC-140511],4.214,–
O=C(Cc1ccc([N+](=O)[O-])cc1)N1CCc2cc3nccc(N4CCN5CCC[C@@H]5C4)c3cc21 [TCMDC-140039],-19.96,–
NC1=NC(CCc2ccccc2)N(c2ccc(Cl)cc2)C(N)=N1 (stereo not drawn) [TCMDC-131290],6.603,–
OC1(c2ccc(Cl)c(C(F)(F)F)c2)CCN(CCOC2c3ccccc3CSc3ccc(Cl)cc32)CC1 (stereo not drawn) [TCMDC-124001],11.98,–
CC(=O)c1ccc(N2CCN(CCC3(c4ccc(Cl)c(Cl)c4)COCN(C(=O)c4ccccc4)C3)CC2)cc1 (centres unmarked) [TCMDC-141761],30.09,–
CC(C)(C)OC(=O)C1CCCN(Cc2ccc(-c3cccc(-c4nc5ccccc5[nH]4)c3)cc2)C1.O=C(O)C(F)(F)F (stereo not drawn) [TCMDC-132560],11.65,–
COc1c(C=NNc2nc(Nc3ccccc3)nc(Nc3ccccc3)n2)ccc(Br)c1O [TCMDC-125800],79.97,–
CC(CCc1ccccc1)NCC(O)c1cccc([N+](=O)[O-])c1 (centres unmarked) [TCMDC-125728],-0.1444,–
Nc1nc(N)c2c(ccc3ccccc32)n1 [TCMDC-131942],19.03,–
CC(C)C[C@H](NC(=O)[C@H](Cc1ccccc1)NC(=O)CCN1C(=O)COc2ccc(C(=O)O)cc21)C(=O)NC(CC1CCCCC1)C(O)CC(=O)NCCCn1ccnc1 (some centres unmarked) [TCMDC-131640],6.577,–
COc1ccc(NS(=O)(=O)c2ccc(Oc3nc(C)nc4sc5c(c34)CCCC5)cc2)cc1 [TCMDC-124337],4.693,–
CC1(C)CN2CCCC2c2cc(NC(=O)/C=C/c3ccccc3Cl)ccc21 (stereo not drawn) [TCMDC-139348],26.85,–
Cc1sc(N2CCN(C)CC2)nc1C(=O)Nc1ccc(F)cc1C(F)(F)F [TCMDC-134302],-2.511,–
COc1ccc2nccc([C@@H](O)CN3CCC(NCc4ccc5cccc(O)c5n4)CC3)c2c1 [TCMDC-140715],-19.01,–
Cc1cccc2nc(-c3ccc(-c4ccc(CNCCc5ccncc5)cc4)cc3)[nH]c12.O=C(O)C(F)(F)F [TCMDC-132855],4.84,–
C=CC[C@H](C[C@H](O)[C@H](Cc1ccccc1)NC(=O)c1ccc(-n2cccn2)cc1)C(=O)NC1CCCCC1 [TCMDC-141420],10.16,–
Cl.c1ccc2c(NCCOCCNc3c4ccccc4nc4ccccc34)c3ccccc3nc2c1 [TCMDC-124265],121.8,–
CC(C)CN1CCN(CCNc2c3ccccc3nc3ccccc23)CC1 [TCMDC-138008],92.54,–
O=C(NCCCN1CCN(c2cccc(Cl)c2)CC1)c1ccc(-c2nc3cc(Cl)c(Cl)cc3[nH]2)cc1 [TCMDC-140077],1.638,–
Cc1cccc(-c2cccc(CNc3nc(NCCc4ccc(O)cc4)nc(N4CCNCC4)n3)c2)c1 [TCMDC-133810],31.6,–
O=C(Cc1c(-c2ccccc2)[nH]c2ccccc12)NC1CCC(CN2CCC(c3c[nH]c4ccccc34)CC2)CC1 (stereo not drawn) [TCMDC-139909],71.88,–
N[C@@H](CCNC1CCN(c2cccc(C(F)(F)F)c2)CC1)Cc1ccc(F)c(F)c1 [TCMDC-132301],119.6,–
CCC1(C)N=C(N)N=C(N)N1c1ccc(Cl)cc1 (centres unmarked) [TCMDC-132039],4.957,–

SMILES,% Inhibition [%],% Inhibition (% Inhibition) [%]
COc1cc2nc(Nc3ccc4c(cnn4Cc4ccccc4)c3)nc(Nc3ccc4c(cnn4Cc4ccccc4)c3)c2cc1OC [TCMDC-138020],106.8,–
CCc1ccc(C2CCN(CCCCNC(=O)c3ccc(-c4ccc(C#N)cc4)cc3)CC2)c(OCCO)c1 [TCMDC-138765],-6.555,–
COc1ccc(CNC(=O)NC2CCN(c3ccnc(Nc4ccc(F)cc4)n3)CC2)cc1 [TCMDC-133631],1.923,–
COc1cc2nc(N3CCC(CNC(=O)c4cc(Br)c(Br)s4)CC3)nc(N)c2cc1OC.O=C(O)C(F)(F)F [TCMDC-138213],-9.659,–
COc1ccc(NC(=O)[C@H](Cc2ccccc2)Nc2cc(C)nc(NCCOc3ccccc3)n2)cc1 [TCMDC-134757],13.17,–
COc1ccc(N2C(=O)C3C(C2=O)C2(C)c4ccccc4C3(C)c3ccccc32)c([N+](=O)[O-])c1 (stereo not drawn) [TCMDC-125621],9.788,–
O=C(NCCc1ccccc1F)c1cc(Br)cc(N2CCN(c3ccncc3)CC2)c1 [TCMDC-135147],-5.133,–
C=CCOC(=O)N1CCC(CNCc2cccc(-c3cccc(-c4nc5cc(F)ccc5[nH]4)c3)c2)C1.O=C(O)C(F)(F)F (centres unmarked) [TCMDC-133045],-22.96,–
CCc1c[nH]c2c(N(c3ccccc3)S(C)(=O)=O)cc(C(=O)N[C@@H](Cc3ccccc3)[C@H](O)CNCc3cccc(C(F)(F)F)c3)cc12 [TCMDC-135318],91.8,–
O=C(NCCCCN1CCC(c2ccc3c(c2OCCO)CCCC3)CC1)c1sc(-c2ccc(C(F)(F)F)cc2)nc1CO [TCMDC-138776],39.12,–
Cc1nc2nc(N)nc(N)c2c(C)c1Cc1cccc(C#N)c1 [TCMDC-137646],-13.13,–
CCCC(C)c1ccc(N2C(N)=NC(N)=NC2(C)C)cc1 (centres unmarked) [TCMDC-137715],12.27,–
O=C(NC1CCC(CN2CCC(c3c[nH]c4ccccc34)CC2)CC1)c1cc2ccccc2s1 (centres unmarked) [TCMDC-139710],–,-31.58
CNC(=O)COc1cc(C)c(C2CCN(CCCCNC(=O)c3ccc(-c4ccc(C(F)(F)F)cc4)cc3)CC2)cc1C [TCMDC-138846],42.45,–
COc1cc(NC2=C(c3ccccc3)C(=O)c3ccccc32)ccn1 [TCMDC-135283],73.83,–
O=C(NC1CCC(CN2CCC(c3c[nH]c4ccccc34)CC2)CC1)c1cc2ccccc2s1 (centres unmarked) [TCMDC-139722],–,56.81
CCc1ccc(-n2c(NC(=O)c3ccccc3)nc3ccc(S(=O)(=O)NC(C)C(C)C)cc32)cc1 (stereo not drawn) [TCMDC-136236],39.19,–
O=[N+]([O-])c1cccc(CNC2CCN(Cc3ccc4ccccc4c3)CC2)c1 [TCMDC-141202],96.08,–
COc1cc(OC)cc(-c2nc3c(C#N)c(OCCN(C)C)ccc3[nH]2)c1 [TCMDC-133764],10.97,–
CCOc1cc(CC)ccc1C1CCN(CCN2CCC(NC(=O)c3ccc(-c4ccc(C#N)cc4)cc3)CC2)CC1 [TCMDC-138829],12.51,–
O=C(NCc1ccc(F)cc1)Nc1cccc(-c2ccc(-c3nc4ccccc4[nH]3)cc2)c1 [TCMDC-133300],7.874,–
COc1ccc(Cl)c(CC2c3cc(O)c(Cl)cc3CCN2C)c1 (centres unmarked) [TCMDC-137168],-67.78,–
Cc1cc2c(cc1C(F)(F)F)N(C(=O)Nc1ccc(C(=O)NCCN3CCCC3)cc1)CC2 [TCMDC-139870],3.174,–

SMILES,% Inhibition [%],% Inhibition (% Inhibition) [%]
CCc1sc(N2CCC(C)CC2)nc1C(=O)Nc1ccc(F)cc1C(F)(F)F [TCMDC-134663],-1.278,–
O=C(NCc1ccc(C(=O)NC2CCCCCC2)cc1)c1ccc(O)c(-c2ccc(Cl)c(Cl)c2)c1 [TCMDC-140846],-16.48,–
NCc1ccc(CNCc2ccc(-c3ccc(-c4nc5cc(C(F)(F)F)ccc5[nH]4)s3)cc2)cc1.O=C(O)C(F)(F)F [TCMDC-132814],75.71,–
COc1ccccc1CNc1ccnc(NCCc2cccc(C(F)(F)F)c2)n1 [TCMDC-135117],62.08,–
Cc1ccc(O)c(C(=O)c2cnc3c(c2)c(-c2ccc(F)cc2)c(C#N)c(=O)n3C)c1 [TCMDC-124507],19.5,–
Cc1cc(N2CCC(NS(=O)(=O)c3cccc4cccnc34)CC2)nc(Nc2cccc(C#N)c2)n1 [TCMDC-134212],-0.7992,–
COc1cc2ncnc(Nc3ccc(OCc4ccccc4Br)c(Cl)c3)c2cc1OC [TCMDC-131913],20.89,–
N#Cc1ccc(-c2ccc(C(=O)NCCCCN3CCC(n4cnc5ccccc54)CC3)cc2)cc1 [TCMDC-138796],-25.18,–
CC(=O)Nc1cccc(-c2cnc(N)c3cc(-c4ccc5c(c4)OCO5)ccc23)c1 [TCMDC-134504],30.5,–
Fc1cccc(COc2ccc(Nc3ncnc4sc(C#C[C@H]5CC[C@H](CNCC(F)(F)F)N5)cc34)cc2Cl)c1 [TCMDC-135422],-57.82,–
CCOC(=O)CCCOc1c(OC)cc(Cc2cnc(N)nc2N)cc1OC [TCMDC-137899],-8.343,–
Nc1cccc(CNCc2cccc(-c3csc(-c4nc5ccccc5[nH]4)c3)c2)c1 [TCMDC-132925],-31.54,–
O=C(/C=C/c1ccc(Cl)c(Cl)c1)Nc1cccc(CN2CCC(c3c[nH]c4ccc(O)cc34)CC2)c1 [TCMDC-139634],-96.41,–
Cc1nc(-c2cccc(Nc3ccnc4cc(-c5nccs5)ccc34)c2)no1 [TCMDC-138334],113.3,–
Nc1nc(N)c2c(ccc3c2ccn3CCCC2CCCNC2)n1 (centres unmarked) [TCMDC-138618],26.76,–
CC(Cc1ccc(NC(=O)c2ccc(CNCCCCc3ccccc3)cc2)cc1)NCCc1cccc(Cl)c1 (stereo not drawn) [TCMDC-139866],129.2,–
COc1ccc(CN2CCCC(Nc3ccc(F)c(F)c3)C2)c(O)c1 (centres unmarked) [TCMDC-124607],5.364,–
CC(C)CCn1c(Sc2ccc(C#N)c([N+](=O)[O-])c2)nnc1-c1cccc(Cl)c1 [TCMDC-135591],23.85,–
CC(C)N1CCN(C(CN2CCN(CCCOc3cccc(-c4ccccc4)c3)CC2)c2ccc(F)cc2)CC1 (centres unmarked) [TCMDC-135498],62.15,–
CCc1ccc(NC(=O)c2ccc(CN3CCCN(CCC(C)C)CC3)cc2)cc1 [TCMDC-136448],-6.236,–
O=C(/C=C/c1ccc(Cl)c(Cl)c1)NCCC1CCC(N2CCC(c3c[nH]c4ccccc34)CC2)CC1 (stereo not drawn) [TCMDC-139823],54.15,–
CS(=O)(=O)Nc1ccc2[nH]cc(C3CC4CCC(C3)N4CC3CCC(NC(=O)/C=C/c4ccc(Cl)c(Cl)c4)CC3)c2c1 (centres unmarked) [TCMDC-139807],14.27,–
